The whole screen tested about 220,000 compounds, of which about 2,000 (0.91%) were called active. Roughly 2% stayed inconclusive and do not appear here. Cut-off read from the data, not from the text of the source: inconclusive = inhibition above about 80% without an active follow-up result; inactive = below that; test concentration not stated here. A selection follows. Measured potencies and affinities stand elsewhere.
Assay: M. tuberculosis H37Rv growth inhibitors, H37Rv strain (AID 1626);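 note: bacteria incubated seven days before Alamar blue readout; 0% = bacteria only wells and 100% = bacteria with antibiotic wells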
Details: hits give high values, concentration not given here

Compound	inhibition
CN1CCC(N(C)CC(=O)Nc2ccccc2N2CCOCC2)CC1	13.7% (inactive)
O=C(NCCCO)NC(=S)c1cccc2ccccc12	-0.39% (inactive)
CCc1ccc(Nc2nnc(SCC(=O)NC(=O)c3cccn3C)s2)cc1	2.04% (inactive)
CCc1ccccc1NC(=O)CN(C)C(=O)CSc1nnc(Nc2cccc(C)c2)s1	6.25% (inactive)
Cc1cccc(Nc2nnc(SCC(=O)Nc3ccc(C(=O)O)cc3)s2)c1	13.8% (inactive)
Cc1cc(NC(=O)CSc2nnc(Nc3ccccc3C)s2)no1	-2.04% (inactive)
Cc1ccc(C)c(SCC(=O)Nc2cccnc2Cl)c1	18.9% (inactive)
CCc1ccc(Nc2nnc(SCC(=O)Nc3ccc(C(=O)O)cc3)s2)cc1	-5.8% (inactive)
CCOC(=O)c1cc2c(ccn2-c2ccc(F)cc2)n1CC(=O)N1CCN(C(=O)c2ccco2)CC1	-1.91% (inactive)
Clc1ccccc1CNC1CN2CCC1CC2 (stereo not drawn)	5.7% (inactive)
CCNc1ncnc2c1cnn2C	-10.7% (inactive)
Cc1ccc(SCc2[nH]nc3c2C2(C(=O)Nc4ccc([N+](=O)[O-])cc42)C(C#N)=C(N)O3)cc1 (stereo not drawn)	-2.15% (inactive)
COc1ccc(CNc2nc3ccccc3n2CCN2CCCCC2)cc1	-0.5% (inactive)
CCN(CC)c1ccc(CNc2nc3ccccc3n2CCN2CCOCC2)cc1	6.6% (inactive)
Cc1ccc(S(=O)(=O)NCc2ccc(C(=O)N(C)CCC#N)cc2)cc1	4.15% (inactive)
Cc1ccc(NC(=O)c2cnccn2)cc1	3.69% (inactive)
O=C(Nc1ccc(Cl)c(C(F)(F)F)c1)c1ccco1	10.7% (inactive)
O=C(CCNc1cccc(C(F)(F)F)c1)c1ccco1	53.5% (inactive)
O=C(COC(=O)CCS(=O)(=O)c1ccc(Cl)cc1)NC1CCCCC1	0.69% (inactive)
Cc1cc(NC(=O)CSc2nnc(-c3ccc(O)cc3)o2)no1	-6.89% (inactive)
COc1cccc(-c2nnc(SCC(=O)Nc3cc(C)on3)n2C)c1	-2.38% (inactive)
Cc1cc(NC(=O)CSc2nnc(Cc3ccccc3)o2)no1	-8.58% (inactive)
O=C(CCSc1nnc(-c2ccc(O)cc2)o1)N1CCOCC1	-1.1% (inactive)
Cc1cc(NC(=O)CSc2nnc(-c3ccco3)o2)no1	-3.8% (inactive)
CCOc1ccc(-c2nnc3ccc(SCC(=O)Nc4cc(C)on4)nn23)cc1	4.14% (inactive)

Compound	inhibition
Cc1ccc(-c2nnc(SCCC(=O)N3CCOCC3)o2)cc1	77.5% (inactive)
Cc1cc(NC(=O)CSc2nnc(COc3ccccc3)o2)no1	3.02% (inactive)
COc1cc(OC)c(Nc2cc(C)nc3nc(C)nn23)cc1Cl	10.9% (inactive)
COc1ccccc1N1CCN(C(c2ccc(Cl)cc2)c2nnnn2C(C)(C)C)CC1 (stereo not drawn)	3.99% (inactive)
COc1ccc(-n2c(O)c(C=Nc3c(C)n(C)n(-c4ccccc4)c3=O)c(=O)[nH]c2=O)cc1	6.56% (inactive)
CN(c1ccc(C(=O)N2CCN(Cc3ccc4c(c3)OCO4)CC2)cc1)S(=O)(=O)c1ccccc1	7.14% (inactive)
O=C(Nc1cccc(NC(=S)NC(=O)c2cccs2)c1)c1ccccc1	-2.28% (inactive)
CSc1cccc(NC(=S)N(CCC(C)C)C2CCN(C(C)=O)CC2)c1	-6.61% (inactive)
CC(N)C(=O)c1ccco1 (stereo not drawn)	-3.4% (inactive)
COc1ccccc1NC(=S)NNC(=O)c1cc(C)nn1C	-9.1% (inactive)
COc1ccc(-c2nnc(SCC(=O)Nc3cc(F)ccc3C)o2)cc1	-6.49% (inactive)
Cc1cc(NC(=O)CSc2nnc(-c3ccoc3C)o2)no1	4.02% (inactive)
O=C(CSc1nnc(-c2ccc(O)cc2)o1)Nc1ccc2c(c1)OCCO2	-0.38% (inactive)
COc1ccccc1-n1c(CNc2ccc(F)cc2)nnc1SCC(=O)Nc1cc(C)on1	-4.09% (inactive)
COc1ccccc1-c1nnc(SCC(=O)Nc2c(Cl)cccc2Cl)o1	-3.32% (inactive)
Cc1cc(NC(=O)CSc2ccc3c(c2)OCCO3)no1	-5.76% (inactive)
Cc1ccc(NCc2nnc(SCC(=O)Nc3cc(C)on3)n2C)cc1	-5.91% (inactive)
COc1ccc(-c2nnc(SCC(=O)Nc3nncs3)o2)cc1	1.2% (inactive)
Cc1cccc(NN=C2c3ccccc3-c3ccccc32)c1	1.34% (inactive)
Cc1cc(C)nc(SCc2nnc(SCC(=O)Nc3ccc(C)c(C)c3)o2)n1	0.69% (inactive)
Cc1ccc(-c2nn3c(C)nnc3s2)cc1NC(=O)c1ccc(-c2ccc(Cl)cc2Cl)o1	-7.97% (inactive)
Cc1ccccc1CSCC(=O)NC1CCCC1	3.78% (inactive)
Cc1ccccc1NC(=S)N(C)Cc1cn(C)c2ccccc12	2.82% (inactive)
O=C(CSc1nnc(-c2ccc(F)cc2)o1)NC1CCCCC1	-0.23% (inactive)
COc1ccc(CCNC(=O)CSc2nnc(-c3ccc(F)cc3)o2)cc1OC	-1.7% (inactive)

Compound	inhibition
O=C(O)CCc1nn2c3ccccc3n(CCO)c2nc1=O	2.12% (inactive)
S=c1[nH]cnc2scc(-c3ccc(Cl)cc3)c12	76.4% (inactive)
Cc1ccc(-c2csc3nc[nH]c(=O)c23)cc1	-5.48% (inactive)
Nc1nc(NC(=O)/C=C/c2ccccc2)nn1-c1ccccc1	-0.46% (inactive)
COc1ccc(/C=C/C(=O)Nc2nc(N)n(-c3ccccc3)n2)cc1	6.8% (inactive)
Cc1ccc(Cn2c(NS(=O)(=O)c3ccccc3)nc3ccccc32)cc1	84.8% (inactive)
CCCn1c(NCc2ccco2)nc2ccccc21	-3.29% (inactive)
Cn1c(C(C#N)C(=O)Cc2cccc3ccccc23)nc2ccccc21 (stereo not drawn)	-15.5% (inactive)
Cn1c(C(C#N)C(=O)c2sc3ccccc3c2Cl)nc2ccccc21 (stereo not drawn)	94.3% (inactive)
O=C(Nc1nc2ccccc2n1CCN1CCCCC1)c1ccco1	6.64% (inactive)
O=C(Nc1nc2ccccc2n1Cc1ccc(Cl)cc1)c1ccco1	16.1% (inactive)
CC(O)C1C(=O)OC2(C)CC(C)(C)NC(=S)N12 (stereo not drawn)	-6.84% (inactive)
CCOC(=O)c1c(NC(=O)CC)sc(C(C)=O)c1C	2.45% (inactive)
O=C(NN=C1CCCCCC1)c1c[nH]c2ccccc12	-1.9% (inactive)
Cn1c2c(c(=O)n(C)c1=O)CN(CCc1ccccc1)CN2	-1.68% (inactive)
Cc1cc(C)nc(Nc2nc(=O)c3ccccc3s2)n1	-3.37% (inactive)
NC(=O)[C@@H]1CCOc2c(I)cc([N+](=O)[O-])cc2C(=O)N[C@@H](CO)C(=O)NCC(=O)N1	-8.7% (inactive)
CC(=O)N1NC(=Nc2ccccc2)SC1(C)C	-6.07% (inactive)
O=C(CN1CCCC1)NCC12CC3CC(CC(C3)C1)C2	-7.14% (inactive)
COCCNC(=O)C(c1ccc(Cl)cc1)N(CCOC)C(=O)CCC(=O)Nc1nccs1 (stereo not drawn)	-6.72% (inactive)
Cc1cc(C)cc(N(C(=O)CCC(=O)Nc2ccccn2)C(C(=O)NC(C)C)c2ccc(O)cc2)c1 (stereo not drawn)	4.72% (inactive)
Nc1nc(SCc2ccc(Cl)cc2Cl)ns1	28.5% (inactive)
Nc1nc(NC(=O)c2ccccc2)nn1-c1ccccc1	-1.03% (inactive)
Nc1nc(NC(=O)c2ccco2)nn1-c1ccccc1	-7.46% (inactive)
COc1ccc(/C=N/NC(=O)c2ccn[nH]2)cc1Cn1nc(C)c([N+](=O)[O-])c1C	1.53% (inactive)

Compound	inhibition
O=C(Cc1ccccc1[N+](=O)[O-])N1CCc2ccccc2C1	-4.17% (inactive)
CC(OC(=O)CCCOc1ccccc1)C(=O)NC(N)=O (stereo not drawn)	-2.98% (inactive)
Cc1cc(C2=NNC(=NC3CC3)SC2)c(C)n1-c1ccccc1F	-4.49% (inactive)
COCCCN=C1NN=C(c2cc(C)n(Cc3ccco3)c2C)CS1	-3.28% (inactive)
COCC(C)N=C1NN=C(c2cc(C)n(Cc3ccccc3Cl)c2C)CS1 (stereo not drawn)	5.76% (inactive)
COCCCN=C1NN=C(c2cc(C)n(-c3ccccc3)c2C)CS1	-2.89% (inactive)
O=C(OCC(=O)N1c2ccccc2Sc2ccccc21)C1CC(=O)N(Cc2ccco2)C1 (stereo not drawn)	3.33% (inactive)
Brc1ccc(-c2c[n+]3c(n2-c2ccccc2)SCC3)cc1	1.71% (inactive)
CCOc1ccccc1CNC(=O)CCN1C(=O)COc2ccccc21	4.08% (inactive)
CCOC(=O)C1=C(c2ccccc2)NC(=O)NC1c1ccc(OC)c(OC)c1 (stereo not drawn)	-0.28% (inactive)
CCOC(=O)C1=C(c2ccccc2)NC(=O)NC1c1ccc(OCC#N)c(OC)c1 (stereo not drawn)	2.6% (inactive)
N#Cc1nc(-c2ccccc2F)oc1NC1CCCCC1	3.24% (inactive)
CN(CC(=O)Nc1ccc(Cl)c(Cl)c1)C(=O)/C=C/c1ccc(F)cc1	-5.59% (inactive)
CN(CC(=O)Nc1ccc(C#N)cc1)Cc1ccc(Cl)c(Cl)c1	11.2% (inactive)
CCOP(=O)(OCC)C(Nc1cccc(C(F)(F)F)c1)c1ccc(F)cc1 (stereo not drawn)	0.98% (inactive)
C=CCN=C1NN=C(c2ccc3c(c2)OCCO3)CS1	-5.3% (inactive)
c1cc2c(cc1C1=NNC(=NC3CC3)SC1)OCCO2	-0.26% (inactive)
COc1ccccc1NS(=O)(=O)c1cc(NC(=O)c2ccco2)ccc1N1CCOCC1	9.4% (inactive)
O=c1[nH]c(=O)n(C2CCCCC2)c(O)c1C1NCCc2ccccc21 (stereo not drawn)	-2.63% (inactive)
COc1cc(NC(=S)Nc2ccccn2)cc(OC)c1	14.7% (inactive)
Cc1cc(C)c(C)c(S(=O)(=O)N2CCN(C(=S)NCC3CCCO3)CC2)c1C (stereo not drawn)	9.9% (inactive)
O=C(Nc1ccccc1O)c1ccc(Cl)cc1	-5.68% (inactive)
COc1ccc(C(=O)Nc2cc(Cl)ccc2OC(=O)c2ccc(OC)cc2)cc1	-1.73% (inactive)
